Data reported in PubChem BioAssay (NCI).
Compounds without any hit were thinned out: in the full panel of roughly 83,000, 20% have a hit.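 Results are percent growth after 48 hours of single-concentration exposure. 100 means growth as in untreated cells, lower positive values show inhibition; negative values down to -100 show cell death.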 The source made the active and inactive calls. How the source made its calls: active means growth percent below 10; inactive means the rest.

Assays:
Assay in all cases: NCI-60 one-dose screen, 48 h (100 = growth as untreated, 0 = no growth, -100 = all killed)
SK-MEL-2 melanoma = conditions: 10 µM unless noted
EKVX NSCLC = conditions: 10 µM unless noted
SN12C renal = conditions: 10 µM unless noted
UO-31 renal = conditions: 10 µM unless noted
TK-10 renal = conditions: 10 µM unless noted
CAKI-1 renal = conditions: 10 µM unless noted
A498 renal = conditions: 10 µM unless noted
CCRF-CEM leukemia = conditions: 10 µM unless noted
MOLT-4 leukemia = conditions: 10 µM unless noted
SR leukemia = conditions: 10 µM unless noted
RPMI-8226 leukemia = conditions: 10 µM
OVCAR-8 ovarian = conditions: 10 µM unless noted
OVCAR-4 ovarian = conditions: 10 µM unless noted
SK-OV-3 ovarian = conditions: 10 µM
IGROV1 ovarian = conditions: 10 µM unless noted
OVCAR-3 ovarian = conditions: 10 µM unless noted
HS 578T breast = conditions: 10 µM unless noted
NCI/ADR-RES ovarian = conditions: 10 µM unless noted
OVCAR-5 ovarian = conditions: 10 µM unless noted
ACHN renal = conditions: 10 µM unless noted

Measured: growth

COc1ccc(-c2c(-c3cc4c(c(OC)c3OC)OCO4)noc2N)cc1
active: OVCAR-3 ovarian -38.1% | NCI/ADR-RES ovarian 2.53%
inactive: SK-MEL-2 melanoma 63% | EKVX NSCLC 40.5% | SN12C renal 44.4% | UO-31 renal 57.4% | TK-10 renal 66.3% | CAKI-1 renal 37.6% | A498 renal 35.8% | CCRF-CEM leukemia 11.7% | MOLT-4 leukemia 36.6% | SR leukemia 10.9% | RPMI-8226 leukemia 17.3% | OVCAR-8 ovarian 32.1% | OVCAR-4 ovarian 55% | SK-OV-3 ovarian 16.2% | IGROV1 ovarian 46.3% | HS 578T breast 16%

CCN1C(=O)C2(Nc3ccccc3S2)c2cc(C)ccc21 (centres undefined)
active: CCRF-CEM leukemia 9.42%
inactive: SK-MEL-2 melanoma 111% | EKVX NSCLC 103% | SN12C renal 97.7% | UO-31 renal 79.3% | TK-10 renal 107% | CAKI-1 renal 99% | MOLT-4 leukemia 100% | SR leukemia 111% | RPMI-8226 leukemia 92.9% | OVCAR-8 ovarian 97.8% | OVCAR-5 ovarian 91.8% | OVCAR-4 ovarian 95.9% | SK-OV-3 ovarian 100% | IGROV1 ovarian 98.2% | OVCAR-3 ovarian 108% | HS 578T breast 116% | NCI/ADR-RES ovarian 101%

O=c1c2c(=NCCN3CCCC3)cc3c(=O)n(CCCN4CCOCC4)c(=O)c4ccc(c(O)n1CCCN1CCOCC1)c2c4-3
active: SK-MEL-2 melanoma -27.2% | EKVX NSCLC -12.8% | SN12C renal 4.69% | UO-31 renal 0.795% | ACHN renal 2.23% | CAKI-1 renal 8.73% | A498 renal -78.9% | CCRF-CEM leukemia 1.35% | MOLT-4 leukemia 2.58% | OVCAR-5 ovarian -10.9% | OVCAR-4 ovarian -49.1% | IGROV1 ovarian 2.41% | OVCAR-3 ovarian -8.68% | HS 578T breast -13.9% | NCI/ADR-RES ovarian -2.98%
inactive: SR leukemia 13.5% | OVCAR-8 ovarian 11.9%

CCC(C)[C@H]1O[C@]2(CC[C@@H]1C)C[C@@H]1C[C@@H](C/C=C(\C)[C@@H](OC3C[C@H](OC)C(O[C@H]4C[C@H](OC)[C@@H](O)[C@H](C)O4)[C@H](C)O3)[C@@H](C)/C=C/C=C3\CO[C@@H]4[C@H](O)C(C)=C[C@@H](C(=O)O1)[C@]34O)O2 (some centres undefined)
active: SK-MEL-2 melanoma -9.26% | EKVX NSCLC 4.67% | UO-31 renal 9.45% | ACHN renal -66.3% | A498 renal -23.7% | OVCAR-3 ovarian -26.5% | NCI/ADR-RES ovarian 7.07%
inactive: SN12C renal 14.6% | TK-10 renal 30.2% | CCRF-CEM leukemia 25.9% | OVCAR-8 ovarian 42.4% | OVCAR-5 ovarian 24.4% | SK-OV-3 ovarian 50.8% | IGROV1 ovarian 27.3% | HS 578T breast 26%

O=c1c2cc(F)ccc2oc2c(NCCNCCO)nc3ccccc3c12
active: MOLT-4 leukemia -0.96% | SR leukemia -28.7%
inactive: SK-MEL-2 melanoma 84.7% | EKVX NSCLC 50.9% | SN12C renal 37.7% | UO-31 renal 37.1% | TK-10 renal 71.3% | ACHN renal 19.1% | CCRF-CEM leukemia 30.9% | OVCAR-8 ovarian 34.1% | OVCAR-5 ovarian 60.6% | OVCAR-4 ovarian 37.3% | IGROV1 ovarian 37% | OVCAR-3 ovarian 55% | HS 578T breast 67.1% | NCI/ADR-RES ovarian 48.9%

COc1ccccc1CNCCCCCCCCCCCCN1C(=O)c2ccc3c4c(ccc(c24)C1=O)C(=O)N(CCCCCCCCCCCCNCc1ccccc1OC)C3=O
inactive: SK-MEL-2 melanoma 107% | EKVX NSCLC 109% | SN12C renal 74.1% | UO-31 renal 109% | CAKI-1 renal 102% | CCRF-CEM leukemia 50.4% | MOLT-4 leukemia 64.6% | OVCAR-5 ovarian 100% | OVCAR-4 ovarian 92.3% | SK-OV-3 ovarian 117% | IGROV1 ovarian 83% | OVCAR-3 ovarian 44.5% | NCI/ADR-RES ovarian 85%
active: TK-10 renal -46.7% | A498 renal -60.4% | SR leukemia 7.77% | RPMI-8226 leukemia 2.41% | OVCAR-8 ovarian -60.9% | HS 578T breast -9.15%

CCCCCCCC/C=C\CCCCCCCCOc1cccc(CC(=O)NCC[N+]2(C)CCCC2)c1
active: IGROV1 ovarian -15.7%
inactive: SK-MEL-2 melanoma 107% | EKVX NSCLC 89.4% | SN12C renal 53% | UO-31 renal 94.1% | TK-10 renal 84.7% | CAKI-1 renal 78.1% | CCRF-CEM leukemia 51.6% | MOLT-4 leukemia 80.3% | SR leukemia 43.1% | RPMI-8226 leukemia 77.3% | OVCAR-8 ovarian 85.5% | OVCAR-5 ovarian 53.8% | OVCAR-4 ovarian 77.1% | OVCAR-3 ovarian 96.2% | HS 578T breast 77.5% | NCI/ADR-RES ovarian 108%

CN(C)C(=S)SCN1C(=O)c2ccc([N+](=O)[O-])cc2S1(=O)=O
inactive: SK-MEL-2 melanoma 112% | EKVX NSCLC 93.7% | SN12C renal 93.1% | UO-31 renal 83.1% | TK-10 renal 108% | A498 renal 92.6% | CCRF-CEM leukemia 50.6% | MOLT-4 leukemia 91.6% | SR leukemia 75.8% | RPMI-8226 leukemia 116% | OVCAR-8 ovarian 98.5% | OVCAR-4 ovarian 103% | SK-OV-3 ovarian 107% | IGROV1 ovarian 104% | OVCAR-3 ovarian 99.3% | HS 578T breast 93% | NCI/ADR-RES ovarian 96.4%

O=c1ccc2ccccc2o1
inactive: SK-MEL-2 melanoma 101% | EKVX NSCLC 109% | SN12C renal 109% | UO-31 renal 89.9% | TK-10 renal 98.3% | CAKI-1 renal 89.7% | A498 renal 96.4% | CCRF-CEM leukemia 87.4% | OVCAR-8 ovarian 105% | OVCAR-5 ovarian 104% | SK-OV-3 ovarian 111% | IGROV1 ovarian 111% | OVCAR-3 ovarian 111% | HS 578T breast 105%

Clc1ccc(C2=Nc3cccc4cccc(c34)N2)cc1Cl
inactive: SK-MEL-2 melanoma 96.2% | EKVX NSCLC 91.1% | SN12C renal 110% | UO-31 renal 72.3% | TK-10 renal 97.9% | ACHN renal 94.7% | CCRF-CEM leukemia 67.4% | RPMI-8226 leukemia 56.8% | OVCAR-8 ovarian 97.7% | OVCAR-5 ovarian 126% | OVCAR-4 ovarian 32.6% | SK-OV-3 ovarian 98.1% | IGROV1 ovarian 71.8% | OVCAR-3 ovarian 86% | NCI/ADR-RES ovarian 95.8%

O=C(O)c1ccccc1Oc1cc(-c2ccco2)nc(OCCBr)n1
inactive: SK-MEL-2 melanoma 111% | EKVX NSCLC 94.5% | SN12C renal 94.7% | UO-31 renal 86.6% | TK-10 renal 103% | CAKI-1 renal 90.7% | A498 renal 99.3% | CCRF-CEM leukemia 87.1% | MOLT-4 leukemia 98.5% | SR leukemia 102% | RPMI-8226 leukemia 123% | OVCAR-8 ovarian 103% | OVCAR-4 ovarian 98.5% | SK-OV-3 ovarian 103% | IGROV1 ovarian 106% | OVCAR-3 ovarian 105% | HS 578T breast 98.1%

COc1ccc(-c2nn(-c3ccc(NC(=O)c4ccc(Cl)c(Cl)c4)cc3)cc2-c2ccncc2)cc1Cl
inactive: SK-MEL-2 melanoma 43.5% | EKVX NSCLC 56.4% | SN12C renal 80.5% | ACHN renal 52.6% | CCRF-CEM leukemia 37.4% | MOLT-4 leukemia 13.8% | SR leukemia 27.4% | OVCAR-8 ovarian 63.8% | OVCAR-5 ovarian 60.9% | OVCAR-4 ovarian 79.5% | SK-OV-3 ovarian 65.6% | IGROV1 ovarian 61.9% | OVCAR-3 ovarian 56.7%
active: UO-31 renal 2.82% | CAKI-1 renal -13.7% | A498 renal -0.135% | RPMI-8226 leukemia -35.4%

CCCN1CCN(c2ccc3nc(-c4ccc5nc(-c6ccc(C(F)(F)F)cc6)[nH]c5c4)[nH]c3c2)CC1
inactive: UO-31 renal 79.7% | CAKI-1 renal 59% | NCI/ADR-RES ovarian 74%
active: SK-MEL-2 melanoma 7.45% | EKVX NSCLC -34.3% | SN12C renal -69.2% | TK-10 renal -13% | MOLT-4 leukemia -38.6% | SR leukemia -35.5% | RPMI-8226 leukemia -29.9% | OVCAR-8 ovarian -38% | OVCAR-5 ovarian -25% | OVCAR-4 ovarian -82.5% | IGROV1 ovarian -83.5% | OVCAR-3 ovarian -96.9% | HS 578T breast 4.6%

CCCCc1ccc(NC(=O)C(F)(F)F)cc1
inactive: SK-MEL-2 melanoma 99% | EKVX NSCLC 120% | SN12C renal 98.3% | UO-31 renal 83.8% | TK-10 renal 95.4% | ACHN renal 102% | A498 renal 84.1% | MOLT-4 leukemia 74.9% | SR leukemia 86.4% | RPMI-8226 leukemia 91.4% | OVCAR-8 ovarian 95.1% | OVCAR-5 ovarian 99.6% | OVCAR-4 ovarian 114% | SK-OV-3 ovarian 109% | IGROV1 ovarian 113% | OVCAR-3 ovarian 106% | NCI/ADR-RES ovarian 103%

CN1CCN(CCCn2c3c(sc4ncccc43)c(=O)n3nnc(-c4ccccc4)c23)CC1
inactive: SK-MEL-2 melanoma 99.3% | EKVX NSCLC 97.2% | SN12C renal 75.2% | CAKI-1 renal 97.7% | A498 renal 150% | RPMI-8226 leukemia 72.5% | OVCAR-5 ovarian 119%
active: UO-31 renal -90.8% | TK-10 renal -73.3% | MOLT-4 leukemia -35% | SR leukemia -25.2% | OVCAR-8 ovarian -48.2% | OVCAR-4 ovarian -61.4% | OVCAR-3 ovarian -83.1% | NCI/ADR-RES ovarian -28.4%

CCN(CC)c1ccc2c(c1)OS(=O)(=O)N=C2
inactive: SK-MEL-2 melanoma 113% | EKVX NSCLC 88% | SN12C renal 100% | UO-31 renal 82.6% | TK-10 renal 101% | CAKI-1 renal 94.7% | CCRF-CEM leukemia 106% | MOLT-4 leukemia 110% | SR leukemia 93.3% | OVCAR-8 ovarian 107% | OVCAR-5 ovarian 99.9% | OVCAR-4 ovarian 97.9% | IGROV1 ovarian 97.5% | OVCAR-3 ovarian 114% | HS 578T breast 110%

COc1ccc2c(c1)c(=O)oc1c(C)c(OCC(C)=O)ccc12
inactive: SK-MEL-2 melanoma 115% | SN12C renal 94% | UO-31 renal 98.3% | TK-10 renal 82.7% | CAKI-1 renal 92.1% | A498 renal 90% | CCRF-CEM leukemia 99.7% | MOLT-4 leukemia 92.9% | SR leukemia 116% | RPMI-8226 leukemia 92.6% | OVCAR-8 ovarian 96.3% | OVCAR-5 ovarian 86.9% | OVCAR-4 ovarian 93.6% | SK-OV-3 ovarian 110% | IGROV1 ovarian 111% | OVCAR-3 ovarian 109% | HS 578T breast 33.6% | NCI/ADR-RES ovarian 97.6%
active: EKVX NSCLC 4.14%

CCN1CCN(c2ccc(Nc3ncc4ccc5ncn(C(C)C)c5c4n3)nc2)CC1
inactive: OVCAR-8 ovarian 13.6%
active: SK-MEL-2 melanoma -56.7% | EKVX NSCLC -6.84% | SN12C renal 4.25% | UO-31 renal -5.17% | ACHN renal 2.84% | CAKI-1 renal -10.7% | A498 renal -61.5% | CCRF-CEM leukemia 4.85% | MOLT-4 leukemia 2.48% | SR leukemia 3.9% | OVCAR-5 ovarian 4.92% | OVCAR-4 ovarian 5.12% | IGROV1 ovarian -4.82% | OVCAR-3 ovarian -28.2% | HS 578T breast -20.8% | NCI/ADR-RES ovarian 2.06%
